According to paper PMC5540273 (PLoS ONE, 2017):
“And” between values parts separate entries of the source, which are not always exact repeats. Equal entries are not always repeated. Where two headings read alike, the source gives them in different places.

Experiments:
PRKR = test system: T1, PRKR; settings: concentration: 1 μM, replicates: in singlicate; n = 1
T1 construct: gene EIF2AK2

PRKX = settings: concentration: 1 μM, replicates: in singlicate; n = 1
PRP4 = settings: concentration: 1 μM, replicates: in singlicate; n = 1
PYK2 = test system: T2, PYK2; settings: concentration: 1 μM, replicates: in singlicate; n = 1
T2 construct: gene PTK2B

QSK = settings: concentration: 1 μM, replicates: in singlicate, n = 1
RAF1 = settings: concentration: 1 μM, replicates: in singlicate, n = 1
RET = settings: concentration: 1 μM, replicates: in singlicate, n = 1
RIOK1 = settings: concentration: 1 μM, replicates: in singlicate, n = 1
RIOK2 = settings: concentration: 1 μM, replicates: in singlicate, n = 1
RIOK3 = settings: concentration: 1 μM, replicates: in singlicate, n = 1
RIPK1 = settings: concentration: 1 μM, replicates: in singlicate, n = 1
RIPK2 = settings: concentration: 1 μM, replicates: in singlicate, n = 1
RIPK4 = settings: concentration: 1 μM, replicates: in singlicate, n = 1
RIPK5 = settings: concentration: 1 μM, replicates: in singlicate, n = 1
ROCK1 = settings: concentration: 1 μM, replicates: in singlicate, n = 1
ROCK2 = settings: concentration: 1 μM, replicates: in singlicate, n = 1
ROS1 = settings: concentration: 1 μM, replicates: in singlicate, n = 1
[1] = test system: RPS6KA4(Kin.Dom.1-N-terminal); settings: concentration: 1 μM, replicates: in singlicate, n = 1
[2] = test system: RPS6KA4(Kin.Dom.2-C-terminal); settings: concentration: 1 μM, replicates: in singlicate, n = 1
[3] = test system: RPS6KA5(Kin.Dom.1-N-terminal); settings: concentration: 1 μM, replicates: in singlicate; n = 1
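Also: KINOMEscan kinase panel screen.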

## O=C(Nc1ccccc1F)NC1CCN(c2ccnc(Nc3ccc(F)cc3)n2)C1 (centres unmarked) [GSK1379722]
PRKR
  %Inh: 0%
PRKX
  %Inh: 17%
PRP4
  %Inh: 27%
PYK2
  %Inh: 0%
QSK
  %Inh: 15%
RAF1
  %Inh: 19%
RET
  %Inh: 8%
RIOK1
  %Inh: 24%
RIOK2
  %Inh: 0%
RIOK3
  %Inh: 15%
RIPK1
  %Inh: 0%
RIPK2
  %Inh: 0%
RIPK4
  %Inh: 98.7%
RIPK5
  %Inh: 0%
ROCK1
  %Inh: 11%
ROCK2
  %Inh: 16%
ROS1
  %Inh: 22%
[1]
  %Inh: 6%
[2]
  %Inh: 0%
[3]
  %Inh: 20%

## CNc1nccc(-c2c(-c3ccc(F)cc3)ncn2CCCN2CCOCC2)n1 [SB-222516]
PRKR
  %Inh: 0%
PRKX
  %Inh: 0%
PRP4
  %Inh: 0%
PYK2
  %Inh: 4%
QSK
  %Inh: 19%
RAF1
  %Inh: 0%
RET
  %Inh: 7%
RIOK1
  %Inh: 25%
RIOK2
  %Inh: 0%
RIOK3
  %Inh: 24%
RIPK1
  %Inh: 9%
RIPK2
  %Inh: 0%
RIPK4
  %Inh: 33%
RIPK5
  %Inh: 0%
ROCK1
  %Inh: 4%
ROCK2
  %Inh: 0%
ROS1
  %Inh: 3%
[1]
  %Inh: 27%
[2]
  %Inh: 1%
[3]
  %Inh: 8%

## Cc1cc(N2CCC(NS(=O)(=O)c3ccc(F)cc3)CC2)nc(Nc2cccc(C#N)c2)n1.O=C(O)C(F)(F)F [GSK1653537]
PRKR
  %Inh: 0%
PRKX
  %Inh: 0%
PRP4
  %Inh: 3%
PYK2
  %Inh: 37%
QSK
  %Inh: 9%
RAF1
  %Inh: 0%
RET
  %Inh: 29%
RIOK1
  %Inh: 45%
RIOK2
  %Inh: 0%
RIOK3
  %Inh: 25%
RIPK1
  %Inh: 57%
RIPK2
  %Inh: 0%
RIPK4
  %Inh: 4%
RIPK5
  %Inh: 0%
ROCK1
  %Inh: 0%
ROCK2
  %Inh: 0%
ROS1
  %Inh: 7%
[1]
  %Inh: 0%
[2]
  %Inh: 0%
[3]
  %Inh: 28%

## Nc1nc(-c2ccc3c(N)n[nH]c3c2)cc(N2CCC[C@@H](C(=O)Nc3ccccc3)C2)n1.O=C(O)C(F)(F)F.O=C(O)C(F)(F)F [GSK2288359]
PRKR
  %Inh: 0%
PRKX
  %Inh: 71%
PRP4
  %Inh: 26%
PYK2
  %Inh: 0%
QSK
  %Inh: 0%
RAF1
  %Inh: 0%
RET
  %Inh: 0%
RIOK1
  %Inh: 79%
RIOK2
  %Inh: 12%
RIOK3
  %Inh: 82%
RIPK1
  %Inh: 10%
RIPK2
  %Inh: 5%
RIPK4
  %Inh: 13%
RIPK5
  %Inh: 3%
ROCK2
  %Inh: 61%
ROS1
  %Inh: 0%
[1]
  %Inh: 0%
[2]
  %Inh: 0%
[3]
  %Inh: 0%

## Cn1ccc2ncnc(Oc3ccc(NC(=O)Nc4cccnc4)c(Cl)c3)c21
PRKR
  %Inh: 7%
PRKX
  %Inh: 12%
PRP4
  %Inh: 20%
PYK2
  %Inh: 9%
QSK
  %Inh: 0%
RAF1
  %Inh: 0%
RET
  %Inh: 52%
RIOK1
  %Inh: 0%
RIOK2
  %Inh: 53%
RIOK3
  %Inh: 4%
RIPK1
  %Inh: 0%
RIPK2
  %Inh: 3%
RIPK4
  %Inh: 0%
RIPK5
  %Inh: 19%
ROCK1
  %Inh: 1%
ROCK2
  %Inh: 0%
ROS1
  %Inh: 0%
[1]
  %Inh: 0%
[2]
  %Inh: 0%
[3]
  %Inh: 17%

## Cc1ccc(C)c(NC(=O)NCCNc2ccnc(Nc3ccc(F)cc3)n2)c1 [GSK1379878]
PRKR
  %Inh: 0%
PRKX
  %Inh: 0%
PRP4
  %Inh: 48%
PYK2
  %Inh: 7%
QSK
  %Inh: 0%
RAF1
  %Inh: 42%
RET
  %Inh: 3%
RIOK1
  %Inh: 36%
RIOK2
  %Inh: 0%
RIOK3
  %Inh: 37%
RIPK1
  %Inh: 4%
RIPK2
  %Inh: 0%
RIPK4
  %Inh: 0%
RIPK5
  %Inh: 9%
ROCK1
  %Inh: 7%
ROCK2
  %Inh: 0%
ROS1
  %Inh: 16%
[1]
  %Inh: 0%
[2]
  %Inh: 0%
[3]
  %Inh: 0%

## Nc1nc(-c2ccc3c(N)n[nH]c3c2)cc(N2CCCCC2)n1 [GSK2228768]
PRKR
  %Inh: 6%
PRKX
  %Inh: 35%
PRP4
  %Inh: 0%
PYK2
  %Inh: 0%
QSK
  %Inh: 0%
RAF1
  %Inh: 7%
RET
  %Inh: 1%
RIOK1
  %Inh: 64%
RIOK2
  %Inh: 9%
RIOK3
  %Inh: 28%
RIPK1
  %Inh: 0%
RIPK2
  %Inh: 0%
RIPK4
  %Inh: 7%
RIPK5
  %Inh: 0%
ROCK1
  %Inh: 0%
ROCK2
  %Inh: 0%
ROS1
  %Inh: 6%
[1]
  %Inh: 4%
[2]
  %Inh: 0%
[3]
  %Inh: 6%

## Cc1cccc(-c2nc(Nc3ccc4[nH]nnc4c3)c3ccccc3n2)n1 [GW867587]
PRKR
  %Inh: 0%
PRKX
  %Inh: 0%
PRP4
  %Inh: 0%
PYK2
  %Inh: 0%
QSK
  %Inh: 0%
RAF1
  %Inh: 0%
RET
  %Inh: 0%
RIOK1
  %Inh: 0%
RIOK2
  %Inh: 0%
RIOK3
  %Inh: 0%
RIPK1
  %Inh: 0%
RIPK2
  %Inh: 0%
RIPK4
  %Inh: 0%
RIPK5
  %Inh: 0%
ROCK1
  %Inh: 49%
ROCK2
  %Inh: 0%
ROS1
  %Inh: 0%
[1]
  %Inh: 0%
[2]
  %Inh: 0%
[3]
  %Inh: 0%

## CC(C)N1CCC(n2cnc(-c3ccc(F)cc3)c2-c2ccnc(N)n2)CC1 [SB-223132]
PRKR
  %Inh: 18%
PRKX
  %Inh: 0%
PRP4
  %Inh: 41%
PYK2
  %Inh: 12%
QSK
  %Inh: 0%
RAF1
  %Inh: 33%
RET
  %Inh: 2%
RIOK1
  %Inh: 0%
RIOK2
  %Inh: 0%
RIOK3
  %Inh: 60%
RIPK1
  %Inh: 4%
RIPK2
  %Inh: 48%
RIPK4
  %Inh: 0%
RIPK5
  %Inh: 0%
ROCK1
  %Inh: 1%
ROCK2
  %Inh: 0%
ROS1
  %Inh: 0%
[1]
  %Inh: 14%
[2]
  %Inh: 0%
[3]
  %Inh: 7%

## COc1cc2c(Nc3cccc(NC(=O)c4ccccc4)c3)ncnc2cc1OCCCN1CCOCC1 [GSK223810]
PRKR
  %Inh: 0%
PRKX
  %Inh: 7%
PRP4
  %Inh: 2%
PYK2
  %Inh: 24%
QSK
  %Inh: 0%
RAF1
  %Inh: 16%
RET
  %Inh: 90.8%
RIOK1
  %Inh: 38%
RIOK2
  %Inh: 10%
RIOK3
  %Inh: 24%
RIPK1
  %Inh: 0%
RIPK2
  %Inh: 31%
RIPK4
  %Inh: 0%
RIPK5
  %Inh: 8%
ROCK1
  %Inh: 34%
ROCK2
  %Inh: 14%
ROS1
  %Inh: 0%
[1]
  %Inh: 9%
[2]
  %Inh: 0%
[3]
  %Inh: 9%

## Cc1ccc(NC(=O)c2cccc(C#N)c2)cc1-c1ccc(C(=O)Nc2ccncc2)cc1 [GSK1398463]
PRKR
  %Inh: 0%
PRKX
  %Inh: 14%
PRP4
  %Inh: 0%
PYK2
  %Inh: 1%
QSK
  %Inh: 3%
RAF1
  %Inh: 51%
RET
  %Inh: 7%
RIOK1
  %Inh: 21%
RIOK2
  %Inh: 0%
RIOK3
  %Inh: 0%
RIPK1
  %Inh: 2%
RIPK2
  %Inh: 3%
RIPK4
  %Inh: 38%
RIPK5
  %Inh: 8%
ROCK1
  %Inh: 22%
ROCK2
  %Inh: 0%
ROS1
  %Inh: 0%
[1]
  %Inh: 9%
[2]
  %Inh: 0%
[3]
  %Inh: 26%

## COc1ccc(-c2nc3n(c2-c2ccncc2)CCC3)cc1 [SKF-104493]
PRKR
  %Inh: 0%
PRKX
  %Inh: 0%
PRP4
  %Inh: 13%
PYK2
  %Inh: 6%
QSK; 1 µM
  %Inh: 29% and 5%
RAF1; 1 µM
  %Inh: 0% and 15%
RET; 1 µM
  %Inh: 0% and 10%
RIOK1; 1 µM
  %Inh: 24% and 4%
RIOK2; 1 µM
  %Inh: 20% and 0%
RIOK3; 1 µM
  %Inh: 0% and 10%
RIPK1; 1 µM
  %Inh: 0% and 20%
RIPK2; 1 µM
  %Inh: 40% and 46%
RIPK4; 1 µM
  %Inh: 9% and 12%
RIPK5; 1 µM
  %Inh: 19% and 0%
ROCK1; 1 µM
  %Inh: 21% and 5%
ROCK2; 1 µM
  %Inh: 29% and 0%
ROS1; 1 µM
  %Inh: 10% and 28%
[1]; 1 µM
  %Inh: 7% and 0%
[2]; 1 µM
  %Inh: 2% and 0%
[3]
  %Inh: 0%

## Nc1n[nH]c2nnc(-c3ccccc3)cc12 [SB-517389]
PRKR
  %Inh: 0%
PRKX
  %Inh: 0%
PRP4
  %Inh: 33%
PYK2
  %Inh: 0%
QSK
  %Inh: 0%
RAF1
  %Inh: 6%
RET
  %Inh: 88%
RIOK1
  %Inh: 26%
RIOK2
  %Inh: 0%
RIOK3
  %Inh: 0%
RIPK1
  %Inh: 0%
RIPK2
  %Inh: 17%
RIPK4
  %Inh: 17%
RIPK5
  %Inh: 0%
ROCK1
  %Inh: 0%
ROCK2
  %Inh: 0%
ROS1
  %Inh: 0%
[1]
  %Inh: 4%
[2]
  %Inh: 38%
[3]
  %Inh: 5%

## COc1ccc(Nc2nccc(N3CCC(NC(=O)c4cccc(NC(C)=O)c4)C3)n2)cc1 (centres unmarked) [GSK1379732]
PRKR
  %Inh: 0%
PRKX
  %Inh: 0%
PRP4
  %Inh: 48%
PYK2
  %Inh: 0%
QSK
  %Inh: 0%
RAF1
  %Inh: 0%
RET
  %Inh: 0%
RIOK1
  %Inh: 37%
RIOK2
  %Inh: 0%
RIOK3
  %Inh: 0%
RIPK1
  %Inh: 21%
RIPK2
  %Inh: 7%
RIPK4
  %Inh: 0%
RIPK5
  %Inh: 0%
ROCK1
  %Inh: 33%
ROCK2
  %Inh: 50%
ROS1
  %Inh: 8%
[1]
  %Inh: 21%
[2]
  %Inh: 0%
[3]
  %Inh: 9%

## Cc1ccc(O)cc1Nc1cc(C(F)(F)F)nc2ccc(-c3ccncc3)cc12 [GW630823]
PRKR
  %Inh: 0%
PRKX
  %Inh: 8%
PRP4
  %Inh: 0%
PYK2
  %Inh: 17%
QSK
  %Inh: 0%
RAF1
  %Inh: 0%
RET
  %Inh: 9%
RIOK1
  %Inh: 14%
RIOK2
  %Inh: 0%
RIOK3
  %Inh: 13%
RIPK1
  %Inh: 13%
RIPK2
  %Inh: 17%
RIPK4
  %Inh: 0%
RIPK5
  %Inh: 15%
ROCK1
  %Inh: 0%
ROCK2
  %Inh: 0%
ROS1
  %Inh: 5%
[1]
  %Inh: 8%
[2]
  %Inh: 0%
[3]
  %Inh: 0%
